Bioassay records from PubChem BioAssay.
Tgondii IFNg: T. gondii growth inhibition with IFN-gamma, primary screen, cell-based. Toxoplasma gondii growth in IFN-gamma-treated host cells; stronger effect = lower value. activity change, negative = inhibition, % (test concentration not listed). 3.8% of 69,000 active; in the data active = activity change below about -70%, passing the limit was not always enough;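 note: host cells are HeLa cells infected with Toxoplasma gondii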
Numbers without * were called inactive; i = inactive; ! = not active in a repeat. Only a selection was taken, and hits are over-represented in it overall.

SMILES | Tgondii IFNg
Cc1cccc(C(=O)Nc2ncc3c(n2)CC(c2ccco2)CC3=O)c1 (centres undefined) | 113
CN(C)C(=O)COC[C@@H]1CC[C@H]2[C@H](CCN2CC2CC2)O1 | -43
Cc1c(C(=O)NCCCN2CCCCC2)oc2ccc3c(c12)C(O)CC1(CCCCC1)O3 (centres undefined) | -67
CCOc1ccc(NC(=O)Cn2ncc3c(N4CCCCC4)ncnc32)cc1 | 50
Cc1cccc(-c2nc(CSc3nc4c(=O)[nH]cnc4n3-c3ccccc3)c(C)o2)c1 | -110*
COc1ccc(CNC(=O)c2nc(-c3ccc(C)cc3)n3c2CCCCC3)cc1 | -70
COc1cccc(-c2ccc3c(c2)O[C@@H](CN(C)Cc2cccnc2)[C@H](C)CN([C@@H](C)CO)S3(=O)=O)c1 | -95*
COc1ccc(S(=O)(=O)N2CCC3(CC2)Nc2cc(OC)ccc2-n2cccc23)cc1 | 18
Cc1nn(CC(=O)NCc2ccncc2)c(=O)c2nc(-c3ccccc3)sc12 | 175
O=C(c1ccc(N2CCCCC2)cc1)N1CCc2c([nH]c3ccccc23)C1c1ccccn1 (centres undefined) | 3
CCc1nc2cc(NC(=O)COc3ccc4nsnc4c3)ccc2n1C | 19
CCN1CCN(CC2(O)CCCN(CCCc3ccccc3)C2=O)CC1 (centres undefined) | 0
Cc1nc(-c2cccnc2)nc(N2CCCN(c3ccc(C(F)(F)F)cn3)CC2)c1Cl | -98*
COCCN1C(=O)CCc2cc(NS(=O)(=O)c3ccccc3)ccc21 | -27
CCC(C)NC(=O)c1nc(-c2ccc(C)cc2)n2c1CCCCC2 (centres undefined) | -92*
CN(C)S(=O)(=O)Nc1ccc2c(c1)NC(=O)CC2c1cc2ccccc2o1 (centres undefined) | -51
O=C(OCCOCCO)c1ccccc1Nc1cccc(C(F)(F)F)c1 | 39
COc1cccnc1C(=O)N1CCOC(c2ccc(Cl)c(Cl)c2)C1 (centres undefined) | -6
CC(CNC(=O)c1cc(=O)c2ccccc2[nH]1)Oc1cccnc1 (centres undefined) | 0
Cc1ccc(NC(=O)C(=O)NCCc2sc(-c3ccccc3)nc2C)cc1 | -3
COc1ccc(-c2nc(CN3C(=O)C(O)(c4cccc(C)c4)c4ccccc43)c(C)o2)cc1 (centres undefined) | -37
CN(C)CCCN1c2ccccc2CCc2ccccc21 | -51
COc1ccc(NC(=O)CSc2nnc3c(C)cc4ccccc4n23)cc1 | 0
O=C(CC(Sc1ccc(Cl)cc1)c1ccc(Cl)cc1)c1ccccc1 (centres undefined) | -112*
CCOC(=O)c1ccc(Nc2nnc(-n3nc(C)cc3C)c3ccccc23)cc1 | -85*
SMILES | Tgondii IFNg
COc1cccc(-c2nc3c(s2)CN(C(=O)Nc2ccccc2C)CC3)c1 | 25
Cc1c(C(=O)NCCc2ccc(N(C)C)cc2)cnn1C | -5
COCCn1cc2c(n1)C(COCc1c(C)noc1C)OCC2 (centres undefined) | 7
CC(C)c1ccc2c(c1)C(N1CCN(CCO)CC1)Cc1ccc(F)cc1S2 (centres undefined) | -66
C[C@@H]1CN([C@H](C)CO)C(=O)CCCn2nncc2CO[C@H]1CN(C)Cc1cccc2c1OCCCO2 | -88*
NCc1ccc(-c2ccccc2CO)cc1 | 10
COCC(NC(=O)c1cc(NC(C)=O)ccc1Cl)c1ccnn1C (centres undefined) | -42
COc1ccc(-c2nc(Cn3ccn4nc(-c5ccc(OC)c(OC)c5)cc4c3=O)c(C)o2)cc1 | -35
COc1ccccc1N1CCN(CCCCNC(=O)c2ccc(-c3ccc(C(C)=O)cc3)cc2)CC1 | 7
COc1cccc(-c2nc3c(s2)CN(C(=O)Nc2ccc(Br)cc2)CC3)c1 | -36
OC(CCCN1CCC(O)(c2ccc(Cl)cc2)CC1)c1ccc(F)cc1 (centres undefined) | -55
C#CCOc1ccc(CN2CCC(c3cc(=O)[nH]c(N4CCCC4)n3)CC2)cc1OCC | 0
c1cc(C2CN(c3cc(N4CCOCC4)ncn3)C2)ccn1 | 16
C1CCC(C(CC2CCCCN2)C2CCCCC2)CC1 (centres undefined) | -96*!
CC(=O)Nc1ccc(-c2nc(Cn3cc(C)cn3)c(C)o2)cc1 | 64
COc1ccc(/C=C/CN2CCN(C3CCN(C(C)C)CC3)C(CCO)C2)cc1 (centres undefined) | 5
C[C@@H]1CN([C@@H](C)CO)S(=O)(=O)c2ccc(C#CC3(O)CCCC3)cc2O[C@@H]1CN(C)C(=O)Nc1cccc(F)c1 | -104*
CCc1ccc(Nc2nc(C(=O)NC3CCCC3)nc3ccccc23)cc1 | -63
C#C[C@]1(O)CC[C@H]2[C@@H]3CCc4cc(OC)ccc4[C@H]3CC[C@@]21C | -6
CC[C@H](CO)Nc1nc(NCc2ccc(-c3ccccn3)cc2)c2ncn(C(C)C)c2n1 | -79*
CC(C)(Oc1ccc(Cl)cc1)C(=O)N1CCOCC1 | -14
CCOC(=O)C1CCN(C(=O)C2=C(C)C(=O)OC23CCN(S(C)(=O)=O)CC3)CC1 | -1
COc1ccc2ncc3c(c2c1)-c1cc(Cl)ccc1OC3 | 255
Cn1cnnc1Sc1c([N+](=O)[O-])ncn1C | -46
COc1cccc(C(=O)N2CCc3c([nH]c4ccccc34)C2c2ccc(F)cc2)c1 (centres undefined) | i
SMILES | Tgondii IFNg
CCOC(=O)Cn1c(C)cc(=O)c2ccccc21 | -9
COc1cc([C@@H]2c3cc4c(cc3[C@@H](O[C@@H]3O[C@@H]5CO[C@@H](c6cccs6)O[C@H]5[C@H](O)[C@H]3O)[C@H]3COC(=O)[C@H]23)OCO4)cc(OC)c1O | -71*
COCCN1C(=O)CCc2cc(NS(=O)(=O)c3ccc(C)cc3)ccc21 | 39
CN(C)CC1(O)CCCN(S(=O)(=O)N(C)Cc2ccccc2)CC1 (centres undefined) | -78*
CC(C)(O)C#Cc1ccc(-c2nccn2CCc2cnc[nH]2)s1 | 4
CC(C)(C)C(=O)N1CCN(c2ccc(C(F)(F)F)cn2)CC1 | -7
CCCCc1c(C)[nH]c2ccccc2c1=O | -99*
Cc1ccc(C(=O)N2C[C@H](OCc3ccccn3)[C@@H]3COC[C@@H]32)o1 | -3
c1cncc(CN2CCCn3nnc(CN4CCCCC4)c3C2)c1 | 128
Fc1cccc(-c2ncnc3c2CCN(CC2CCOC2)CC3)c1 (centres undefined) | -42
COc1cccc2c1OCC(NC(=O)c1coc(COc3ccccc3)n1)C2 (centres undefined) | -23
COC(=O)[C@H](Cc1ccccc1)NC(=O)[C@@H](N)CC(=O)O | 16
Nc1nc2ccc(Cl)cc2c2nc(-c3ccco3)nn12 | 7
Fc1ccc(-c2nc3sccn3c2CN(Cc2ccccn2)CC2CCCO2)cc1 (centres undefined) | 10
Cc1sc(NC(=O)c2cccn3nnnc23)nc1-c1cc2ccccc2oc1=O | -2
COc1cccc2c(=O)c(C(=O)NCc3cccnc3)c[nH]c12 | -8
OCCN1CCN(CC/C=C2/c3ccccc3Sc3ccc(C(F)(F)F)cc32)CC1 | -77*
COCCN1CCCC(O)(CN(C)Cc2cccc(O)c2)C1=O (centres undefined) | -55
CC(C)Cc1cc(CNc2nc(-c3cccnc3)nc3c2CCNC3)no1 | -36
O=C(c1ccc2c(c1)CCC(=O)N2Cc1ccccc1)N1CCN(c2ccc(F)cc2)CC1 | -108*
C=CCN1CC2(CCN(C(=O)C3CCOCC3)CC2)OCC1=O | 10
O=C(NCCCCc1ccccc1)c1ccccc1 | -82*
CCCCN(C)C(=O)c1nc(-c2cccc(F)c2)n2c1CCCCC2 | -17
